Experimental data reported in the supplement of paper PMC4962491.
± gives the standard deviation of the averaged measurements.

System: FaDu
Assay: mitochondrial oxygen consumption rate normalised to cell number, Z score vs plate DMSO wells; higher = higher oxygen consumption (negative = OCR reduction)
Details: treatment time 24 h, assay medium: 5 mM glucose, 5 mM pyruvate, 4 mM glutamine
Method: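 Secondary screen: FaDu cells were incubated 24 h with the top 130 primary hits at 0.08, 0.4, 2 or 10 uM. Mitochondrial-specific OCR (basal minus antimycin A) was measured on a Seahorse XF96 in medium with 5 mM glucose, 5 mM pyruvate and 4 mM glutamine and normalised to Hoechst cell number. OCR score = (OCR - mean of plate DMSO wells) / SD of plate DMSO wells. Three repeats.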
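Further: compound exposure in DMEM (4 mM L-glutamine, 5 mM glucose), antimycin A injected at 2 µM after the basal reading and its residual OCR subtracted from basal.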

Compound	mitochondrial oxygen consumption rate normalised (0.08 µM)	mitochondrial oxygen consumption rate normalised (0.4 µM)	mitochondrial oxygen consumption rate normalised (2 µM)	mitochondrial oxygen consumption rate normalised (10 µM)
Cc1cc(/C=C/c2ccc3cc(N(C)C)ccc3[n+]2C)c(C)n1-c1ccccc1	-1.73 ± 1	-11.7 ± 0.64	-13.47 ± 0.04	< -13.8
CC[C@@]1(O)C(=O)OCc2c1cc1n(c2=O)Cc2cc3c(CN(C)C)c(O)ccc3nc2-1 [Topotecan]	-0.916 ± 1.4	0.308 ± 0.26	–	0.664 ± 1.4
CN(C)c1ccc2nc3ccc(=[N+](C)C)cc-3sc2c1	0.933 ± 1.1	1.47 ± 0.68	-2.4 ± 1.5	-2.94 ± 3.9
CCCCCCc1ccc(O)cc1O.Nc1c2ccccc2nc2ccccc12	-0.393 ± 1.3	-0.59 ± 2.2	-2.14 ± 1.1	-6.38 ± 0.68
Cc1ccc2c(Br)cc(Br)c(OC(=O)c3ccccc3)c2n1	1.43 ± 0.79	0.324 ± 0.71	-3.89 ± 1.2	-4.73 ± 1.5
CO[C@H](C(=O)[C@@H](O)[C@@H](C)O)[C@@H]1Cc2cc3cc(O[C@H]4C[C@@H](O[C@@H]5C[C@@H](O)[C@H](O)[C@@H](C)O5)[C@H](O)[C@@H](C)O4)c(C)c(O)c3c(O)c2C(=O)[C@H]1O[C@H]1C[C@@H](O[C@@H]2C[C@@H](O)[C@@H](O[C@@H]3C[C@](C)(O)[C@H](O)[C@@H](C)O3)[C@@H](C)O2)[C@H](O)[C@@H](C)O1	-4.64 ± 1.4	-7.12 ± 0.33	-7.79 ± 0.54	-8.14 ± 0.52
Cc1cc(N)c2ccccc2[n+]1CCCCCCCCCC[n+]1c(C)cc(N)c2ccccc21	0.324 ± 0.65	0.622 ± 0.8	-4.67 ± 2.1	-7.52 ± 1.4
N[C@@H](Cc1ccc(O)c(O)c1)C(=O)O	0.0621 ± 1.8	0.345 ± 0.69	1.31 ± 0.9	0.522 ± 2
COc1ccc2cc3[n+](cc2c1OC)CCc1cc2c(cc1-3)OCO2	-0.246 ± 0.98	-0.535 ± 0.76	-6.29 ± 0.22	-13.55 ± 0.13
CN(C)C(=O)C(CCN1CCC(O)(c2ccc(Cl)cc2)CC1)(c1ccccc1)c1ccccc1	0.831 ± 1.1	0.616 ± 1.4	0.593 ± 1.7	-0.932 ± 1.7
